Results reported in the supplement of paper PMC6555819.

Assays:
Assay in all cases: PBM binding z-score (relative to random genomic background probes); higher = stronger binding; sequences stand for … in GC…GCGATTGACAGCGTAGAATGAAGG
[1] = test system: RARb homodimer (NR concentration 270 nM)
In short: (§1)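 Scanned fluorescence from custom Agilent 4×180K protein-binding microarrays was regression-normalized. Binding z-scores use random background probes as reference. Ligand-free nuclear receptor dimers were incubated on the arrays for 1 h and detected with antibodies against each partner (one per run).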

[2] = test system: RARg:RXRa (NR concentration 270 nM, RXRa partner concentration 90 nM)
In short: as §1

[3] = test system: RARg homodimer (NR concentration 270 nM)
In short: as §1

[4] = test system: RXRa DBDmut IVT, anti-RXR (DBD mutation: RXRa K156A/R161A, NR concentration 90 nM)
In short: as §1

[5] = test system: RXRa homodimer (NR concentration 180 nM)
In short: as §1

[6] = test system: THRa:RXRa (NR concentration 90 nM, RXRa partner concentration 90 nM)
In short: as §1

[7] = test system: THRa homodimer (NR concentration 90 nM)
In short: as §1

[8] = test system: VDR homodimer (NR concentration 270 nM)
In short: as §1

| Sequence | PBM binding z-score [1] | PBM binding z-score [2] | PBM binding z-score [3] | PBM binding z-score [4] | PBM binding z-score [5] | PBM binding z-score [6] | PBM binding z-score [7] | PBM binding z-score [8] |
| --- | --- | --- | --- | --- | --- | --- | --- | --- |
| AGAATGAGGTTACGATCAGGGAAACAGAATACAT | 1.15 | 2.31 | 1.83 | 0.839 | 2.77 | 2.99 | 0.967 | 0.356 |
| TAGCCTAGGTCATTCAGTGGCCAGTATAGAAAGC | 2.59 | 4.43 | 3.96 | 1.92 | 2.63 | 2.55 | 0.351 | 1.24 |
| TAGCCTAGGACATTGGGCCAGTATAGTACGCATC | -0.251 | -0.0558 | 0.0958 | -0.671 | -0.0784 | 0.281 | -0.00513 | -0.291 |
| AGAACGAGGGCACTGAGTTGATAGCACGGGTGGC | 0.877 | 1.03 | 1.64 | 1.71 | 1.02 | 1.19 | 0.176 | 2.94 |
| GCTTGTAGATCAAGGTTAAGCAAGACTAAGCTAA | 0.306 | 0.623 | 0.359 | -0.0459 | 0.912 | 1.67 | -0.236 | -0.472 |
| TCATACAGGTGAAGGTAACTCAGGTACGCAGTCG | 0.9 | 0.872 | 0.925 | 1.33 | 1.42 | 1.67 | 0.594 | 0.668 |
| CCCCGGAGGACAACAGGAGGTCAGAGCTGCCAGA | 3.5 | 3.66 | 3.24 | -0.883 | 2.21 | 2.94 | 1.39 | 1.77 |
